Experimental data reported in PubChem BioAssay (Tox21).
Where “and” joins values, the source holds several entries; their conditions need not be identical. Identical values can stand only once. Records with an inconclusive call do not appear. Where a call stands in place of a potency, no number is given. More than one record can exist for a structure, and the calls need not agree. Calls of active or inactive are those of the source. The call rests on the fitted dose curve; in most records, active means well fitted cell-killing curve with a large enough effect in the repeat runs; inconclusive means weak or mixed curves; inactive means flat fitted curve, though single readings scatter.
Potency means the concentration at half of the fitted maximal effect.

Experiment: qHTS assay to identify small molecule antagonists of the estrogen related receptor (ERR) signaling pathway from Tox21 library - cell viability counter screen (AID 1224834); further: nearly all actives have a fitted effect of over 30% in size
Details: ERR reporter cells viability, CellTiter-Fluor, 17.5 h; series mostly up to 92.4 µM
From the text: National Center for Advancing Translational Sciences [NCATS]
NIH Chemical Genomics Center [NCGC]
U.S. Environmental Protection Agency [EPA]
National Institutes of Environmental Health Sciences [NIEHS]
National Toxicology Program [NTP]
U.S. Food and Drug Administration [FDA]
Estrogen related receptors (ERRs), the first orphan nuclear receptors discovered, play an important role in the control of cellular energy metabolism. ERRs are required for high-energy production in response to the environmental challenges. ERR-alpha was also identified as an adverse marker for breast cancer progression; ERR-alpha-positive tumors have a poor prognosis. To screen and to identify environmental compounds that perturb the ERR signaling pathways could provide valuable information for potential therapeutic or preventive measures in the treatment of metabolic disease. To differentiate true ERR antagonists or agonist from cytotoxic substances, the assay is multiplexed with cell viability assay.
Tox21 Assay Protocol Summary:
The ERR cells were dispensed at 2,000 cells/5 ul/well in 1536-well white plates using a Multidrop dispenser. After the assay plates were incubated at a 37 C/5% CO2 incubator for 6 hours, 23 nL of compounds dissolved in DMSO, positive and negative controls or DMSO only was transferred to the assay plate by a pin tool. The plates were incubated at 37 C for 17.5 hours. 1 ul/well of CellTiter-Fluor reagent was added into the assay plates using a Flying Reagent Dispenser. After 30-minute incubation at 37 C/5% CO2, the fluorescence intensity in the plates was measured using a ViewLux plate reader.
With ClC(Cl)(Cl)Br the Potency was “inactive”.
With CN(C)c1nc(=O)n(C2CCCCC2)c(=O)n1C the Potency was “inactive”.
For N#CCCCCC#N, the Potency was “inactive”.
With OCCOCCO the Potency was “inactive”.
For C[N+](C)(C)CC(=O)O, the Potency was “inactive”.
With CCCCCCCC[N+](C)(CCCCCCCC)CCCCCCCC the Potency was 17.2 µM (active) and 1.72 µM (active) and 21.7 µM (active).
In the case of CCCCOCCOC(C)=O, the Potency was “inactive”.
In the case of O=[N+]([O-])c1ccc(Nc2ccccc2)cc1, the Potency was 27.5 µM (active) and 30.6 µM (active).
For ClC(Cl)=C(Cl)C(Cl)=C(Cl)Cl, the Potency was “inactive”.
With CC(C)Nc1nc(Cl)nc(NC(C)C)n1 the Potency was “inactive”.
With CCOP(=O)(OCC)OCC the Potency was “inactive”.
In the case of O=C(O)c1nn(Cc2ccc(Cl)cc2Cl)c2ccccc12, the Potency was “inactive”.
In the case of CC(C)(O)C(=O)Nc1ccc([N+](=O)[O-])c(C(F)(F)F)c1, the Potency was “inactive”.
For CC(C)(c1ccccc1)c1ccc(O)c(C(C)(C)c2ccccc2)c1, the Potency was 54 µM (active) and 54.5 µM (active).
In the case of Oc1ccc(Cl)cc1Cl, the Potency was “inactive”.
For CC1=C(C(=O)Nc2ccccc2)SCCO1, the Potency was “inactive”.
In the case of CC(C)(C#N)N=NC(C)(C)C#N, the Potency was “inactive”.
For C[C@]12CC[C@H]3[C@@H](CCC4=CC(=O)CC[C@@H]43)[C@@H]1CC[C@@H]2O, the Potency was “inactive”.
For COP(=O)(NC(C)=O)SC (stereo not given), the Potency was “inactive”.
For COP(=S)(OC)Oc1ccc(Sc2ccc(OP(=S)(OC)OC)cc2)cc1, the Potency was “inactive”.
In the case of COP(=S)(OC)Oc1ccc(S(=O)(=O)N(C)C)cc1, the Potency was “inactive”.
In the case of CCOP(=O)(O)OCC (tested in a mixture with another compound), the Potency was “inactive and 54 µM (active)”.
In the case of CCCCCCCCCC(CC)c1ccc(S(=O)(=O)O)cc1 (stereo not given), the Potency was 61.8 µM (active) and inactive.
With O=C1Nc2ccc(Cl)cc2C(c2ccccc2)=NC1O (stereo not given) the Potency was “inactive”.
With CC(C)CON=O the Potency was “inactive”.
For Cc1cc(Cl)ccc1N=CN(C)C, the Potency was “inactive”.
With CCCCC(C#N)(Cn1cncn1)c1ccc(Cl)cc1 (stereo not given) the Potency was “inactive”.
With ClC(Cl)(Cl)c1ccccc1 the Potency was “inactive”.
With CCC/C=N/O the Potency was “inactive”.
In the case of CN(C)P(=O)(N(C)C)N(C)C, the Potency was “inactive”.
For CN(C)c1ccccc1, the Potency was “inactive”.
For N#Cc1cccnc1, the Potency was “inactive”.
For O=C1CCCO1, the Potency was “inactive”.
With O=[N+]([O-])c1ccc(Cl)c([N+](=O)[O-])c1 the Potency was 24.7 µM (active) and 38.6 µM (active).
In the case of S=c1[nH]c2ccccc2[nH]1, the Potency was “inactive”.
With [Cl-].[Cl-].[Cl-].[Fe+3] the Potency was “inactive”.
With CCC(=O)Nc1ccc(Cl)c(Cl)c1 the Potency was “inactive”.
With CCOC(=O)c1ccccc1N the Potency was “inactive”.
In the case of CC(C)=CC1C(C(=O)OCc2cccc(Oc3ccccc3)c2)C1(C)C (stereo not given), the Potency was “inactive”.
For CC1(C)C(C(=O)OC(C#N)c2cccc(Oc3ccccc3)c2)C1(C)C (stereo not given), the Potency was “inactive”.
